Bioassay records from PubChem BioAssay.
Lassa entry inh – blocks Lassa virus binding to or entry into cells; Potency, µM (top dose mostly 37.9 µM), for the others: at the top dose activity change, negative = inhibition, actives largely listed as inhibitors; hit rate 1.2% among 300,000; Lassa virus pseudotype entry inhibition, cell reporter; calls by dose curve; tested in HEK293 cells; also: potency is read from the fitted curve at half-maximal effect; nearly all actives have a fitted effect of over 50% in size
VACV Venus inh – inhibitors of vaccinia virus (Venus reporter); Vaccinia virus Venus reporter expression, fluorescence; Potency, µM (highest dose often 36.5 µM), without a hit: top-dose activity change, negative = inhibition, hits mostly inhibitors; hit rate 0.46% among 330,000; AID 720580; calls by dose curve; tested in A549 cells; also: potency is read from the fitted curve at half-maximal effect; nearly all actives have a fitted effect of over 30% in size
HCV inh – inhibitors of hepatitis C virus infection; Huh7.5.1 HCVcc-Cre infection, luciferase reporter, 44 h; Potency, µM (doses to about 41.8 µM), inactives show top-dose activity change, negative = inhibition, most hits filed as inhibitors; hit rate 3.4% among 340,000; active = well fitted inhibition curve with a large enough effect; inconclusive = small, poorly fitted or top-dose-only effect, or another doubt; inactive = no such curve, though single readings can be large or run the other way; also: potency is read from the fitted curve at half-maximal effect
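1,000 cells/well; 4 h culture; + compound; + HCVcc-Cre (~0.5 moi); 44 h; luciferase substrate, RT 15 min; read 15 sec.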
VACV mCherry inh – vaccinia inhibition (mCherry reporter); Vaccinia virus mCherry reporter infection, fluorescence; Potency, µM (doses to about 36.5 µM), for inactives: at the top dose activity change, negative = inhibition, actives largely listed as inhibitors; hit rate 0.63% among 310,000; AID 720579; calls by dose curve; tested in A549 cells; also: potency is read from the fitted curve at half-maximal effect; nearly all actives have a fitted effect of over 35% in size
HCMV antiviral – inhibitors of human cytomegalovirus; HFF cells, HCMV-luciferase reporter, 72 h; hits give low values; activity change, negative = inhibition, % at 57.5 µM; hit rate 4.5% among 410,000; AID 1259415; in the data active = activity change below about -60%; inconclusive = no clear call, values can overlap the other calls; inactive = above about -39%
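Compounds were evaluated in HFFs infected with an HCMV luciferase reporter virus (MOI 1 PFU/cell). Luciferase in lysates collected 72 h post infection served as the replication measure.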
Marburg entry inh – inhibitors of Marburg virus binding or cell entry | hit rate 1.8% among 300,000 | Marburg virus pseudotyped entry inhibition, cell reporter | Potency, µM (doses to about 37.8 µM), inactives show at the top dose activity change, negative = inhibition, hits mostly inhibitors; calls by dose curve; tested in HEK293 cells; also: potency is read from the fitted curve at half-maximal effect
* = called active by the depositor; i = inactive; u = inconclusive; x = not tested or not shown; ! = not confirmed by another sample; [ ] = another dose, or the depositor's remark. Only some compounds are listed: those with a hit (about 7.8% of all), similar ones and a draw of the others. % is scaled to controls: 0 for no effect and ±100 for the full control effect.

SMILES	Lassa entry inh	VACV Venus inh	HCV inh	VACV mCherry inh	HCMV antiviral	Marburg entry inh
Nc1nc(Cl)cc(Sc2ccc3ccccc3c2)n1	10µM*	u	-20%	x	13	-25%
O=C(/C=C/c1ccccc1Cl)Nc1cccc(O)c1	x	x	-10%	x	28	x
C=C1C(=O)[C@@]23[C@H](O)C[C@@H]4C(C)(C)CC[C@H](O)[C@@]4(C)[C@@H]2CC[C@@H]1[C@H]3O	10µM*	2.5µM*	u	u	-97*	u
Cc1oc(-c2ccccc2NC(=O)C2CCCO2)nc1CNC(=O)c1[nH]c2c(C)ccc(C)c2c1C (stereo not given)	x	-14%	x	-9%	x	x
C[n+]1c(/C=C/c2ccc(O)cc2)ccc2ccccc21	17%	5%	u	i	-19	u
COc1cc(OC)cc(-c2cc3nc(C)c(CCC(=O)O)c(C)n3n2)c1	x	-10%	11%	9%	-79*	-2%
Oc1cccc(C(Nc2nccs2)c2ccc3cccnc3c2O)c1 (stereo not given)	u	u	u	16µM*	-93*	u
COC(=O)[C@H]1[C@H](CO)[C@H]2Cn3c(cccc3=O)[C@@H]1N2C(=O)c1ccccn1	x	x	x	x	-22	x
COc1cccc(NC(=O)CSCn2nnc3c(=O)[nH]c(Cc4ccc(F)cc4)nc32)c1	26%[46.1 µM]	2%	x	-3%	0	u
NC(=O)c1ccc(Nc2nc(C(N)COCc3ccccc3)cs2)cc1 (stereo not given)	x	-1%	x	32%	-37	x
COc1ccc2[nH]c3c(N4CCC(O)(c5cccc(C(F)(F)F)c5)CC4)ncnc3c2c1	u	u	6.3µM*	i	u	u
O=C(Nc1ccccc1)C1Cc2c(-c3cccc(F)c3)ccnc2O1 (stereo not given)	x	-8%	x	14%	-31	x
CC(C)Oc1ccc(C(=O)Nc2nonc2-c2ccc(OC(C)C)cc2)cc1	u	-21%	x	-16%	62	3%[46.1 µM]
COc1ccccc1-c1cc2nc(-c3ccccc3)cc(N3CCN(C(=O)c4ccoc4)CC3)n2n1	x	u	x	u	-103*	x
Cc1cc(C)nc(/N=C(\N)Nc2ccc(OCCC(C)C)cc2)n1	-19%	u	10µM*	u	u	u
Fc1ccccc1OCCCCCCN1CCCC1	-1%	x	7.9µM*	x	5	-16%
COc1cccc2c1C(CO)N1C(C#N)C3CC(C(=O)O)C(C1C2)N3C (stereo not given)	x	u	1.1µM*	u	-77*	x
CCCCOc1ccc(CN=C(N)N)cc1Cl	x	x	10µM*	x	-20	x
O=C(Nc1sc2c(c1C(=O)O)CCC2)c1ccc(F)cc1	u	-30%	3%	u	31	-17%[46.1 µM]
COc1ccc(C(O)c2ncc(-c3ccccc3)[nH]2)cc1F (stereo not given)	x	-8%	x	7%	-101*	x
COc1ccc(CNC(=O)CSCc2nc(-c3ccccc3C)oc2C)cc1	-7%[46.1 µM]	-2%	x	-2%	-15	4%[46.1 µM]
COC(=O)[C@H](CC(C)C)N(Cc1ccc(Br)cc1)S(=O)(=O)CCl	7%[46.1 µM]	x	x	x	x	x
O=c1c2ccccc2[nH]c(=S)n1-c1cccc(S(=O)(=O)N2CCCC2)c1	12%	-11%	-12%	i	-77*	0%[46.1 µM]
Cc1ccc(S(=O)(=O)NCCc2csc(-c3cccc(F)c3)n2)cc1	-1%[46.1 µM]	-14%	x	-3%	-24	x
Cc1nn(-c2ccccc2)c(C)c1CN(C)C(=O)c1ccc(S(=O)(=O)NCc2ccco2)cc1	x	x	14µM*	x	-33	x
SMILES	Lassa entry inh	VACV Venus inh	HCV inh	VACV mCherry inh	HCMV antiviral	Marburg entry inh
CCOc1ccccc1NC(=O)Cn1c(=O)n(C(C)C)c(=O)c2oc3ccccc3c21	11%[46.1 µM]	-26%	x	-9%	u	x
CCOc1ccc(NC(=O)N(Cc2c[nH]c3ccccc23)C2CCCCC2)cc1	-1%[46.1 µM]	-10%	x	-11%	62	18%[46.1 µM]
COc1cc(/C=N/NC(N)=S)ccc1OCc1ccc(C)cc1	u	u	u	11µM*	u	u
O=C(CSc1ccc(F)cc1)Nc1ccc(Br)cc1	x	-30%	-11%	-7%	16	x
CC1(C)N=C(N)N=C(N)N1c1ccc(OCC(=O)N2CCOCC2)cc1	x	-17%	x	i	-40	x
Cc1ccc(C(=O)Nc2ccc(C(=O)OCc3cc(=O)n4nc(C5CC5)sc4n3)cc2)cc1	u	-3%	x	-8%	-16	x
Fc1ccc(Oc2nccc(-c3ccc(Cl)cc3)n2)cc1	u	-8%	-12%	x	-26	21%[46.1 µM]
COCC1CCCCN1C(=O)c1cc(COc2ccc3ncccc3c2)on1 (stereo not given)	x	x	-2%	x	-84*	x
CC(NS(=O)(=O)c1ccc(Br)cc1)C(=O)NCc1ccco1 (stereo not given)	0%	-19%	u	i	-73*	1%
Cc1ccc(N(C(=O)CNC(=O)c2ccco2)C(C(=O)NC2CCCC2)c2ccncc2)cc1C (stereo not given)	x	2%	21%	12%	-67*	-1%[46.1 µM]
COc1ccc(-c2oc(=O)c3cc(OC)c(OC)cc3c2C#CCCO)cc1	x	-16%	3.2µM*	-23%	-18	x
COC(=O)c1[nH]c2cc(OC)ccc2c1NC(=O)c1ccc2c(c1)OCO2	-3%	x	2.5µM*	x	-39	-16%
COc1cc(F)ccc1Oc1cccc2c1S(=O)(=O)N([C@H](C)c1ccccc1)C[C@@H](COCc1ccccc1)O2	x	x	x	x	-23	x
Cn1ccc2cc(S(=O)(=O)N3CCCC(C(=O)NCc4ccc(F)cc4)C3)ccc21 (stereo not given)	-6%[46.1 µM]	-5%	x	-17%	2	x
CC(=O)N1CCOc2ccc(S(=O)(=O)NCC3CCC(C(=O)Nc4ccc(C)cn4)CC3)cc21 (stereo not given)	u	-11%	u	-16%	-68*	u
CC(=O)Nc1cc([N+](=O)[O-])ccc1N1CCOCC1	-5%	1%	4%	i	-22	11%[46.1 µM]
COc1ccc(C(O)c2ncc(-c3ccccc3)[nH]2)cc1 (stereo not given)	x	0%	x	11%	28	x
CCOCCCNC(=O)C1CCN(c2cc(C)nc3c(-c4ccc(OC)c(OC)c4)c(C)nn23)CC1	-12%	x	11µM*	x	-6	-24%
CCOc1ccc(/C=N/n2c(C3CCCCC3)n[nH]c2=S)cc1	x	x	11µM*	x	-81*	x
CCOC(=O)c1cnc(Nc2nc3ccccc3o2)nc1CSC(=S)N(CC)CC	u	u	21%	u	-64*	1%
